Results filed as inconclusive are left out. Calls of active or inactive are those of the source. Unless noted, calls follow the shape of the dose curve; as a rule, active = well fitted curve in the direction sought with a large enough effect; inconclusive = small, poorly fitted or top-dose-only effect, or another doubt; inactive = no such curve, though single readings can be large; an effect the other way counts as inactive or inconclusive.
Experiments:
[1] = qHTS for Inhibitors of the Functional Ribonucleoprotein Complex (vRNP) of Lassa (LASV) Arenavirus: LASV Primary Screen - GLuc reporter signal (AID 1347082; calls by dose curve; tested in HEK293 reporter line)
[2] = qHTS for Inhibitors of the Functional Ribonucleoprotein Complex (vRNP) of Lassa (LASV) Arenavirus: Viability assay - alamar blue signal for LASV Primary Screen (AID 1347083; calls by dose curve; tested in HEK293 reporter line)
[3] = qHTS for Inhibitors of the Functional Ribonucleoprotein Complex (vRNP) of Lymphocytic Choriomeningitis Arenaviruses (LCMV): Viability assay - alamar blue signal for LCMV Primary Screen (AID 1347085; calls by dose curve; tested in HEK293 reporter line)
[4] = target: Nucleoprotein (Lymphocytic choriomeningitis virus (strain Armstrong)) (UniProt P09992); assay: qHTS for Inhibitors of the Functional Ribonucleoprotein Complex (vRNP) of Lymphocytic Choriomeningitis Arenaviruses (LCMV): LCMV Primary Screen - GLuc reporter signal (AID 1347086; calls by dose curve)
[5] = tested on: Zika virus NS2B-NS3 protease; assay: Primary screen GU AMC qHTS for Zika virus inhibitors (AID 1347154)
How it was run: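 Unlinked Zika NS2B hydrophilic domain–NS3 protease complex at 25 nM in 10 mM Tris-HCl pH 8.0, 0.01% Tween 20, with an AMC peptide substrate. Fluorescence change (340/450 nm) over 15 min at room temperature, normalized to controls, fitted to 4-parameter Hill.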

[6] = OV-KATE Cancer Cell Toxicity qHTS against the NCATS CANVASS Library (AID 1347345)
How it was run: (§1)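 Following a 4 h pre-incubation of 1000 seeded cells, compounds were pinned in an 11-pnt dilution series and left for 72 h; viability then came from CellTiter-Glo.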

[7] = HPAF-II Cancer Cell Toxicity qHTS against the NCATS CANVASS Library (AID 1347346)
How it was run: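 Cytotoxicity in HPAF-II pancreatic cancer cells: 72 h treatment across 11 concentrations, ATP-based CellTiter-Glo luminescence endpoint.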

[8] = UWB1.289 Cancer Cell Toxicity qHTS against the NCATS CANVASS Library (AID 1347347)
How it was run: as §1

[9] = OV-SAHO Cancer Cell Toxicity qHTS against the NCATS CANVASS Library (AID 1347348)
How it was run: as §1

[10] = Panc-1005 Cancer Cell Toxicity qHTS against the NCATS CANVASS Library (AID 1347349)
How it was run: as §1

[11] = U-118MG Cancer Cell Toxicity qHTS against the NCATS CANVASS Library (AID 1347351)
How it was run: as §1

[12] = COV-362 Cancer Cell Toxicity qHTS against the NCATS CANVASS Library (AID 1347352)
How it was run: (§2)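 qHTS cytotoxicity: compounds tested in 11 concentrations on 1000 seeded cells per well over 72 h; bortezomib served as control; signal from CellTiter-Glo luminescence.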

[13] = UWB1.289-WTBRCA1 Cancer Cell Toxicity qHTS against the NCATS CANVASS Library (AID 1347354)
How it was run: as §2

[14] = HEK-293 Cancer Cell Toxicity qHTS against the NCATS CANVASS Library (AID 1347355)
How it was run: as §2

[15] = HPAF-II 24hr Apoptosis Induction qHTS against the NCATS CANVASS Library (AID 1347356)
How it was run: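 Apoptosis induction in HPAF-II pancreatic cancer cells is measured as caspase-3/7 luminescence after a 24-hour exposure to compounds.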

[16] = HPAF-II 12hr Apoptosis Induction qHTS against the NCATS CANVASS Library (AID 1347358)
How it was run: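 Apoptosis in HPAF-II pancreatic cancer cells is scored as caspase 3/7 luminescence following a 12-hour exposure to an 11-point compound series.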

[17] = HEK293 24hr Apoptosis Induction qHTS against the NCATS CANVASS Library (AID 1347359)
How it was run: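 HEK293 cells, 500 per well, exposed to an 11-point compound series for 24 hours at 37 degrees C. Caspase 3/7 activity read by Caspase-Glo luminescence (DEVD substrate) after 15 min at room temperature.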

[18] = HPAF-II 18hr Apoptosis Induction qHTS against the NCATS CANVASS Library (AID 1347360)
How it was run: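 Seed HPAF-II cells at 500/well in DMEM + 10% FBS, pin-transfer compounds, incubate 18 hours at 37 degrees C/5% CO2, add Caspase-Glo 3/7 reagent, wait 15 min, read luminescence.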

[19] = HEK293 12hr Apoptosis Induction qHTS against the NCATS CANVASS Library (AID 1347361)
How it was run: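 Cells are seeded, dosed with an 11-point compound series and incubated 12 hours. Caspase-3/7 activity is detected by luminescent DEVD-substrate reagent after 15 minutes at room temperature.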

[20] = tested on: NAD(P)H diaphorase (Clostridium kluyveri); assay: Diaphorse counterscreen qHTS: Assay Interference Panel against the NCATS CANVASS Library (AID 1347362)
How it was run: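 Clostridium kluyveri diaphorase in PBS + 0.01% Tween-20 preincubated 15 min with compounds. Resazurin and NADH then added for 5 min at room temperature in the dark; resorufin fluorescence read (ex 525, em 598).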

[21] = target: Luciferin 4-monooxygenase (Photinus pyralis) (UniProt P08659); assay: Firefly luciferase counterscreen qHTS: Assay Interference Panel against the NCATS CANVASS Library (AID 1347363)
How it was run: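 Purified P. pyralis luciferase (0.04 ug/mL, 4x reagent) added to Tris-acetate buffer with 0.013 mM D-luciferin, 0.013 mM ATP and 13.3 mM Mg-acetate; compounds preincubated 15 min, then luminescence read after 5 min, RT.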

[22] = KB-8-5-11 Cancer Cell Toxicity qHTS against the NCATS CANVASS Library (AID 1347364)
How it was run: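 Natural products were titrated in 11 points onto KB-8-5-11 cells, 500 per well, and cytotoxicity was scored from CellTiter-Glo luminescence after 72 hr culture.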

[23] = SDT Cancer Cell Toxicity qHTS against the NCATS CANVASS Library (AID 1347365)
How it was run: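 Dispense 500 SDT cells per well; pin-transfer compounds; incubate 72 hr at 37C, 5% CO2, 95% RH; add CellTiterGlo and read luminescence.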

[24] = KB-3-1 Cancer Cell Toxicity qHTS against the NCATS CANVASS Library (AID 1347366)
How it was run: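 Luminescence from CellTiter-Glo (10 min, room temperature) measured KB-3-1 viability after 72 hr compound exposure at 37C. Cells were seeded at 500/well and tested in an 11-point series.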

[25] = qHTS for ATAD5 Agonist screened against the NCATS CANVASS Library (AID 1347367)
How it was run: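 HEK293T-ATAD5 luc reporter; 2000 cells/well; 5hr settle; cpd 11-pt qHTS; 16hr 37C 5% CO2 dark; viability by CellTiter-Fluor (AFC fluorescence); then luciferase luminescence, 30min RT.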

[26] = G06 Cancer Cell Toxicity qHTS against the NCATS CANVASS Library (AID 1347368)
How it was run: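 Cytotoxicity toward canine glioma G06 cells is scored from cellular ATP via luminescence after 72 hr compound exposure at 500 cells/well.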

[27] = MCF7 Cancer Cell Toxicity qHTS against the NCATS CANVASS Library (AID 1347369)
How it was run: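 Cells seeded at 500/well, then compound pinned. Plates incubated 72 hr at 37C, 5% CO2. CellTiterGlo added; luminescence read.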

[28] = qHTS for ATAD5 Antagonist screened against the NCATS CANVASS Library (AID 1347370)
How it was run: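 HEK293T cells with a stably integrated ATAD5-controlled luciferase reporter were exposed to compounds (11-pt) alongside 10 uM 5-fluorouridine as ATAD5 stabilizer for 16hr at 37C. Viability was read by CellTiter-Fluor fluorescence, then ATAD5 by luminescence.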

[29] = J3T Cancer Cell Toxicity qHTS against the NCATS CANVASS Library (AID 1347371)
How it was run: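 Viability of the J3T glioma line from dog is scored by ATP luminescence after a 72 hr incubation with natural products.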

[30] = target: Nuclear receptor subfamily 1 group I member 3 (Homo sapiens) (UniProt Q14994); assay: qHTS for Constitutive Androstane Receptor (CAR) Antagonist screened against the NCATS CANVASS Library (AID 1347372)
How it was run: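 HepG2 cells stably carrying hCAR and CYP2B6-2.2kb luciferase reporter, 2500 cells/well, compound with 50 nM CITCO agonist for 24hr at 37C. ONE-Glo luminescence measured CAR activity; CellTiter-Fluor read viability.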

[31] = qHTS for Hypoxia signaling pathway (HIF-1) agonists against the NCATS CANVASS Library (AID 1347375)
How it was run: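 Inducers of HIF-1 signaling were detected in ME-180 cells bearing an HRE-driven beta-lactamase reporter after 17 h compound exposure. Activity came from CCF4-AM FRET emission ratio (460/530 nm) in qHTS format.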

[32] = 10-beta competent E. coli microbial cell viability qHTS against the NCATS CANVASS Library (AID 1347376)
How it was run: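 Cytotoxicity toward competent E. coli is scored from cellular ATP content via BacTiter-Glo luminescence following overnight compound exposure at 37C, 5% CO2.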

[33] = DH5-alpha competent E. coli microbial cell viability qHTS against the NCATS CANVASS Library (AID 1347377); conditions: outcome: at 46.1 µM (top of the series)
How it was run: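 Cell viability of competent DH5-alpha E. coli is scored from ATP content by luminescence. Cells sit overnight at 37C with compound across an 11-point concentration series.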

[34] = qHTS for Inflammasome Signaling Inhibitors: IL-1-beta AlphaLISA screen against the NCATS CANVASS Library (AID 1347379)
How it was run: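 Human THP-1 cells were pretreated 1 hr at 37 °C with compounds (up to 57.5 uM final), then stimulated with LPS (250 ng/mL final) and ATP (1.25 mM final). Secreted IL-1B was read by AlphaLISA after 16 hr.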

[35] = Inflammasome Signaling qHTS Counterscreen: IL-1-beta AlphaLISA counterscreen against the NCATS CANVASS Library (AID 1347381)
How it was run: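 To flag interference with the AlphaLISA read-out, a known amount of purified IL-1-beta (4 pg) replaced cell supernatant. Detection used anti-IL-1-beta acceptor beads, biotinylated antibody and streptavidin donor beads at room temperature.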

[36] = Cytotoxicity qHTS for assessment of Hepg2 cells membrane integrity screened against the NCATS CANVASS Library (AID 1347387)
How it was run: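 Fluorescence proportional to lysed-cell number, from LDH leaking out of HepG2 cells exposed 5 hr at 37C to 0.59 nM - 46 uM compound (11-point qHTS), is measured after 10 min with CytoTox-ONE.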

[37] = qHTS assay for small molecule disruptors of mitochondrial membrane potential screened against the NCATS CANVASS Library (AID 1347389)
How it was run: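 Compounds tested in 11-point qHTS series on HepG2 cells for 1 hr; membrane-potential dye added for 30 min at 37C. Lower red-to-green ratio indicates loss of potential.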

[38] = qHTS for activators of Nrf2/ARE signaling pathway screened against the NCATS CANVASS Library (AID 1347391)
How it was run: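 Cells carrying an ARE-driven beta-lactamase reporter (HepG2 background) are dosed for 16 h, then stained with CCF4. Cell viability in the same wells is measured by CellTiter-Glo luminescence.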

[39] = qHTS for inhibitors of ER calcium dysfunction: SERCaMP assay screened against the NCATS CANVASS Library (AID 1347393)
How it was run: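 SH-SY5Y GLuc-SERCaMP, 1000 cells/well, 4 h attach; cpd 16 h, 37C/5% CO2; thapsigargin (added as 6x 600 nM) 4 h; coelenterazine; luminescence. Reduced reporter release = ER Ca stabilization.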

[40] = Vero-766 cells viability qHTS against the NCATS CANVASS Library: Counterscreen for Zika virus inhibition assay (AID 1347394)
How it was run: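 Vero 766, no virus; 1000 cells/well; o/n attach; cpd 11-pt; 72 h, 37C, 5% CO2; CTG luminescence; cell-free media wells = 100% inhibition.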

[41] = qHTS for inhibitors of Wild type Zika virus screened against the NCATS CANVASS Library (AID 1347396)
How it was run: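 Luminescent CellTiter Glo read-out of virus-induced cytotoxicity, 72 h post-infection, in Vero 766 cells. Compounds were tested at 11 concentrations; uninfected, vehicle-treated wells defined 100% inhibition.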

[42] = Viability qHTS for inhibitors of the SERCaMP assay screened against the NCATS CANVASS Library (AID 1347400)
How it was run: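 Cytotoxicity counter-screen: ATP content (CellTiter-Glo luminescence) of SH-SY5Y-GLuc SERCaMP MJH297 cells after 48 h at 37C with compounds in an 11-point qHTS series.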

[43] = Redox Reaction Profiling qHTS: Assay Interference Panel against the NCATS CANVASS Library (AID 1347401)
How it was run: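 Compounds in 11-point series incubated with 5 uM resazurin and 200 uM DTT in 50 mM HEPES pH 7.3, 50 mM NaCl. Resorufin fluorescence (Ex 525/Em 598) read before and after 15 min in the dark.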

[44] = qHTS for inhibitors of Rabies Virus screened against the NCATS CANVASS Library (AID 1347402; calls by dose curve)
[45] = Primary qHTS for small molecule stabilizers of the endoplasmic reticulum resident proteome: Secreted ER Calcium Modulated Protein (SERCaMP) assay (AID 1508630)
How it was run: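 GLuc-SERCaMP-expressing SH-SY5Y cells, pretreated 16 h with compound, are challenged with thapsigargin to empty ER calcium stores; after 4 h, coelenterazine is added directly to the medium and luminescence is imaged.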

Measured: Potency

Chain of Nucleoprotein (Lymphocytic choriomeningitis virus (strain Armstrong)) (P09992 whole entry, looked up): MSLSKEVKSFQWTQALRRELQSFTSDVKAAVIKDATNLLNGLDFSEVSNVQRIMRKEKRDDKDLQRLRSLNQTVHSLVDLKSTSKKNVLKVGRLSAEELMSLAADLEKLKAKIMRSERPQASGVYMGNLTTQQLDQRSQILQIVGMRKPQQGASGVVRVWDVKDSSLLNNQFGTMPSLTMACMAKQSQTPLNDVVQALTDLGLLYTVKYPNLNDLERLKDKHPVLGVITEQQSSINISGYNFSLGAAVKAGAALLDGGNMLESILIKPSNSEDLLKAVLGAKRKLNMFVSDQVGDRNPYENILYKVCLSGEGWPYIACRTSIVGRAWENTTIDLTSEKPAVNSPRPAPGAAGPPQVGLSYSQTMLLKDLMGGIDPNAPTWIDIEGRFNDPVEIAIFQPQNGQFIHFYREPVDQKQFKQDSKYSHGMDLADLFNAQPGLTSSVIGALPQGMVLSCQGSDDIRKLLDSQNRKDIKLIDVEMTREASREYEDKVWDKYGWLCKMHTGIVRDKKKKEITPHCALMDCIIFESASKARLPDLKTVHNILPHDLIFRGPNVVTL
Chain of Nuclear receptor subfamily 1 group I member 3 (Homo sapiens) (Q14994 whole entry, looked up): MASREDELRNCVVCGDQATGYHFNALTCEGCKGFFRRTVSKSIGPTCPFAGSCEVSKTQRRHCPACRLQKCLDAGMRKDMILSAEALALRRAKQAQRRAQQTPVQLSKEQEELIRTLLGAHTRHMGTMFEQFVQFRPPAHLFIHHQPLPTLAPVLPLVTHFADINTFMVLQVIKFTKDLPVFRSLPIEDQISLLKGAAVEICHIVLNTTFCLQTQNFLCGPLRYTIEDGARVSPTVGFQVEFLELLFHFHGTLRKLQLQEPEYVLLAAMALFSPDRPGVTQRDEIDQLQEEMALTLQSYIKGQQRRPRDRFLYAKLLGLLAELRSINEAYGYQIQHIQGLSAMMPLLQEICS
Chain of Luciferin 4-monooxygenase (Photinus pyralis) (P08659 whole entry, looked up): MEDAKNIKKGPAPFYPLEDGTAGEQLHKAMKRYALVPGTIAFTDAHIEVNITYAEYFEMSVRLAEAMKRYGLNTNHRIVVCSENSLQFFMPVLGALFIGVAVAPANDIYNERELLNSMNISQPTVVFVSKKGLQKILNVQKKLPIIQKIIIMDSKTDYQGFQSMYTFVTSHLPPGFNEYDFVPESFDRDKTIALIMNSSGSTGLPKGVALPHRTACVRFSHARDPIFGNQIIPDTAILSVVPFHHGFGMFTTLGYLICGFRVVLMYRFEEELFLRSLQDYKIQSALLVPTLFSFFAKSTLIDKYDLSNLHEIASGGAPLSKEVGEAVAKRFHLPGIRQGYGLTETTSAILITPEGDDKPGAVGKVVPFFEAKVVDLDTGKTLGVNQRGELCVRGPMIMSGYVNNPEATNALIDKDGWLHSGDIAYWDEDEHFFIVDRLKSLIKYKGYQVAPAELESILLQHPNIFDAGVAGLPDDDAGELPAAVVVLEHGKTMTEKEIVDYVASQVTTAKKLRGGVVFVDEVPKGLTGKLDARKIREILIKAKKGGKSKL

NCCc1ccccc1
inactive: [1] | [2] | [3] | [4] | [5] | [6] | [7] | [8] | [9] | [10] | [11] | [12] | [13] | [14] | [15] | [16] | [17] | [18] | [19] | [20] | [21] | [22] | [23] | [24] | [25] | [26] | [27] | [28] | [29] | [30] | [31] | [32] | [33] | [34] | [35] | [36] | [37] | [38] | [39] | [40] | [41] | [42] | [43] | [44] | [45]

Reference: PubChem BioAssay (NCATS)
